Laboratory results published in PubChem BioAssay (NCATS).
Inconclusive results are not listed. Entries that show only a call come without a potency. Calls of active or inactive are those of the source. Unless noted, calls follow the shape of the dose curve; as a rule, active = well fitted curve in the direction sought with a large enough effect; inconclusive = small, poorly fitted or top-dose-only effect, or another doubt; inactive = no such curve, though single readings can be large; an effect the other way counts as inactive or inconclusive.

Molecular target: Glucagon-like peptide 1 receptor (Homo sapiens) (UniProt P43220)
Sequence (P43220 whole entry, looked up): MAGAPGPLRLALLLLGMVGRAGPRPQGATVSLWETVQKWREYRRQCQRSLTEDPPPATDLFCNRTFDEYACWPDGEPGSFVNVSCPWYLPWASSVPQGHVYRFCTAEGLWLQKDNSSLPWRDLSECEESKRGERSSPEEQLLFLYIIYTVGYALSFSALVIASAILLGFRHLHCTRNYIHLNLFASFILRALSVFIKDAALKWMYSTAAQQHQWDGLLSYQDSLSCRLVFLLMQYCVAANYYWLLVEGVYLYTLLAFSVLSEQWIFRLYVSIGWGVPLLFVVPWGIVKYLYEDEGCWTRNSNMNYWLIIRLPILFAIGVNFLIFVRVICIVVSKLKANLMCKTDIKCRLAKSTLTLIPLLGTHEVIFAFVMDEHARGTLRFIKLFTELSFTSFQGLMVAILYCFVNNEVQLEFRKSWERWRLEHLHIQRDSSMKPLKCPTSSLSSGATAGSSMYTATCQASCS
Test: qHTS of GLP-1 Receptor Agonists: LOPAC Validation (AID 624148);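 also: luminescence from a luciferase reporter switched on by cAMP; higher luminescence signal means agonism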
Conditions: GLP-1R agonist cell assay; series mostly up to 46.1 µM
Outline: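 Agonism scored as increased luciferase luminescence driven by cAMP in HEK293 clones carrying GLP-1R. Cells settled 12 hours, received compound for 4-6 hr at 37 deg C, 5% CO2, and were read after 12 min detection reagent at RT.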

Row | SMILES | outcome
1 | Oc1ccc(O)cc1 | inactive
2 | C[C@@H]1C(=O)NC2=Nc3cccc(Cl)c3CN21 | inactive
3 | COc1cc2c(cc1O)CC[C@@H]1[C@@H]2CC[C@]2(C)[C@@H](O)CC[C@@H]12 | inactive
4 | CNCCC(Oc1ccccc1C)c1ccccc1 (stereo not given) | inactive
5 | CC[C@H](C)C(=O)O[C@H]1CCC=C2C=C[C@H](C)[C@H](CC[C@@H]3C[C@@H](O)CC(=O)O3)[C@H]21 | inactive
6 | CC(CCc1ccccc1)NCC(O)c1ccc(O)c(C(N)=O)c1 (stereo not given) | inactive
7 | CCCC1O[C@@H]2C[C@H]3[C@@H]4CCC5=CC(=O)C=C[C@]5(C)[C@H]4[C@@H](O)C[C@]3(C)[C@]2(C(=O)CO)O1 (stereo not given in full) | inactive
8 | CC(C)C[C@H]1C(=O)N2CCC[C@H]2[C@]2(O)O[C@](NC(=O)[C@@H]3C=C4c5cccc6[nH]c(Br)c(c56)C[C@H]4N(C)C3)(C(C)C)C(=O)N12 | inactive
9 | CC(=O)O[C@H]1C[C@@H]2CC[C@@H]3[C@H](CC[C@@]4(C)[C@H]3C[C@H]([N+]3(C)CCCCC3)[C@@H]4OC(C)=O)[C@@]2(C)C[C@@H]1[N+]1(C)CCCCC1 | inactive

Tested on: not listed separately
Test: qHTS of Nrf2 Activators: LOPAC Validation (AID 624149); also: potency is read from the fitted curve at half-maximal effect
Conditions: Nrf2/ARE reporter cell assay; series mostly up to 46.1 µM
Outline: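 Following overnight seeding in 5% FBS OPTI-MEM, AREc32_Fluc cells receive compounds for a 24 hr incubation at 37 deg C with 5% CO2. Steady-Glo is added, and after 30 min at RT luminescence is recorded.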

Row | SMILES | Potency
10 | Oc1ccc(O)cc1 | 18.4 µM (active)
11 | C[C@@H]1C(=O)NC2=Nc3cccc(Cl)c3CN21 | inactive
12 | COc1cc2c(cc1O)CC[C@@H]1[C@@H]2CC[C@]2(C)[C@@H](O)CC[C@@H]12 | inactive
13 | CNCCC(Oc1ccccc1C)c1ccccc1 (stereo not given) | inactive
14 | CC[C@H](C)C(=O)O[C@H]1CCC=C2C=C[C@H](C)[C@H](CC[C@@H]3C[C@@H](O)CC(=O)O3)[C@H]21 | inactive
15 | CC(CCc1ccccc1)NCC(O)c1ccc(O)c(C(N)=O)c1 (stereo not given) | inactive
16 | CCCC1O[C@@H]2C[C@H]3[C@@H]4CCC5=CC(=O)C=C[C@]5(C)[C@H]4[C@@H](O)C[C@]3(C)[C@]2(C(=O)CO)O1 (stereo not given in full) | inactive
17 | CC(C)C[C@H]1C(=O)N2CCC[C@H]2[C@]2(O)O[C@](NC(=O)[C@@H]3C=C4c5cccc6[nH]c(Br)c(c56)C[C@H]4N(C)C3)(C(C)C)C(=O)N12 | inactive
18 | CCC(NC(C)C)C(O)c1ccc(O)c(O)c1 (stereo not given) | inactive
19 | CC(=O)O[C@H]1C[C@@H]2CC[C@@H]3[C@H](CC[C@@]4(C)[C@H]3C[C@H]([N+]3(C)CCCCC3)[C@@H]4OC(C)=O)[C@@]2(C)C[C@@H]1[N+]1(C)CCCCC1 | inactive

Tested on: not listed separately
Test: HTS Assay for Allosteric Antagonists of the Human D2 Dopamine Receptor: Hit Validation in HTRF (AID 624455);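 also: stable D1 dopamine receptor cell line scored for blocking the D1 response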
Conditions: Cells stably expressing D1 dopamine receptor, inhibition mode; series mostly up to 46.1 µM
Outline: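 Validation of hits used D1 receptor stably expressed in cells with HTRF detection of response inhibition; origin screen measured calcium flux following EC80 dopamine in a force-coupled, inducible Hek293 Trex D2 cell line.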

Row | SMILES | outcome
20 | Oc1ccc(O)cc1 | inactive
21 | C[C@@H]1C(=O)NC2=Nc3cccc(Cl)c3CN21 | inactive
22 | COc1cc2c(cc1O)CC[C@@H]1[C@@H]2CC[C@]2(C)[C@@H](O)CC[C@@H]12 | inactive
23 | CC[C@H](C)C(=O)O[C@H]1CCC=C2C=C[C@H](C)[C@H](CC[C@@H]3C[C@@H](O)CC(=O)O3)[C@H]21 | inactive
24 | CC(CCc1ccccc1)NCC(O)c1ccc(O)c(C(N)=O)c1 (stereo not given) | inactive
25 | CCCC1O[C@@H]2C[C@H]3[C@@H]4CCC5=CC(=O)C=C[C@]5(C)[C@H]4[C@@H](O)C[C@]3(C)[C@]2(C(=O)CO)O1 (stereo not given in full) | inactive
26 | CCC(NC(C)C)C(O)c1ccc(O)c(O)c1 (stereo not given) | inactive
27 | CC(=O)O[C@H]1C[C@@H]2CC[C@@H]3[C@H](CC[C@@]4(C)[C@H]3C[C@H]([N+]3(C)CCCCC3)[C@@H]4OC(C)=O)[C@@]2(C)C[C@@H]1[N+]1(C)CCCCC1 | inactive

Tested on: not listed separately
Test: Cytotoxicity counterscreen for NFkB agonists and antagonists (AID 624476); also: potency is read from the fitted curve at half-maximal effect
Conditions: NFkB reporter cell line viability counterscreen; series mostly up to 92.2 µM

Row | SMILES | Potency
28 | COc1cc2c(cc1O)CC[C@@H]1[C@@H]2CC[C@]2(C)[C@@H](O)CC[C@@H]12 | inactive
29 | COc1cccc2c1C(=O)c1c(O)c3c(c(O)c1C2=O)C[C@@](O)(C(=O)CO)C[C@@H]3O[C@H]1C[C@H](N)[C@H](O)[C@H](C)O1 | 0.0332 µM (active)
30 | Nc1ccn([C@@H]2O[C@H](CO)[C@@H](O)C2(F)F)c(=O)n1 | inactive

Tested on: not listed separately
Test: qHTS Assay for Identification of Small Molecule Agonists for NFkB Signaling Pathway. (AID 624478);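 also: compounds tested together with TNF alpha at its EC50 of 10 pM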
Conditions: NFkB pathway reporter cell assay, agonist mode, cells co-stimulated with 10 pM TNF alpha; series mostly up to 46.1 µM
Outline: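 Assay medium contained 0.5% FBS and 10 mM HEPES pH 7.3. Compounds were added together with TNF alpha (10 pM final), incubated 5 h at 37 C, and the beta-lactamase signal was measured fluorometrically.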

Row | SMILES | outcome
31 | COc1cc2c(cc1O)CC[C@@H]1[C@@H]2CC[C@]2(C)[C@@H](O)CC[C@@H]12 | inactive
32 | COc1cccc2c1C(=O)c1c(O)c3c(c(O)c1C2=O)C[C@@](O)(C(=O)CO)C[C@@H]3O[C@H]1C[C@H](N)[C@H](O)[C@H](C)O1 | inactive
33 | Nc1ccn([C@@H]2O[C@H](CO)[C@@H](O)C2(F)F)c(=O)n1 | inactive

Tested on: not listed separately
Test: Cell Proliferation Assay against the TMD8 Cell Line (AID 651645);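 also: cells exposed to compound for 48 h before reading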
Conditions: TMD8 DLBCL cell line proliferation/viability; at 46.1 µM (top of the series) unless noted
From the text: One class of targeted therapeutics showing early clinical success in killing of ABC DLBCL lines are small molecule inhibitors of the Bruton tyrosine kinase (BTK) 11.
Prior to any combination assays, using an NCATS developed oncology compound library called the Mechanism of Interrogation Plate (MIPE), two well studied ABC DLBCL lines (TMD8 and HBL1) were screened using a cell viability assay (CellTiterGlo) and a 12-point titration series for each single agent. These initial experiments offered insight into the concentration range that offered the best coverage of activity and non-activity to assure relevant data is generated. In addition to the viability signature associated with this library, we examined the apoptotic response of each agent versus the TMD8 line as judged by caspase 3/7 activation. Activity was assayed at both 8 and 16 hour time-points to gain an appreciation of which agents induced an apoptotic response in a reasonable timeframe from a therapeutic exposure perspective. MIPE was also assayed for single agent viability in a human mesenchymal stem cell (hMSC) line as a surrogate of each library member's potential therapeutic index.
A total of 500 log growing TMD8 cells are seeded per well in 5 uL of a RPMI with glutamine (or Glutamax), without phenol red plus 5% FBS and 1X Pen/Strep into 1536 -solid white high base tissue culture treated Greiner One Bio Plates (789173-F) using a multidrop combi dispenser and a small sterile cassette. Compounds and controls totaling 23nL per well (negative control DMSO and positive control 9.2 uM Bortezomib-final) are immediately added to the plates using a 1536 head pin tool from Kalypsys. The plates are then covered with stainless steel gasket lids from Kalypsys and incubated for 48 hours at 37C under 95% relative humidity with 5% CO2. […] The plates are then spun at 1000 rpms to remove bubbles and incubated for 15 minutes at room temperature before read on a ViewLux using a luminescent filter with a 10 second exposure. The relative luciferase units are used to calculated percent activity using DMSO as 100% and Bortezomib as 0%.

Row | SMILES | viability (% of control)
34 | COc1cc2c(cc1O)CC[C@@H]1[C@@H]2CC[C@]2(C)[C@@H](O)CC[C@@H]12 | 24.3%
35 | COc1cccc2c1C(=O)c1c(O)c3c(c(O)c1C2=O)C[C@@](O)(C(=O)CO)C[C@@H]3O[C@H]1C[C@H](N)[C@H](O)[C@H](C)O1 | 0.7%
36 | Nc1ccn([C@@H]2O[C@H](CO)[C@@H](O)C2(F)F)c(=O)n1 | 1.47% [at 92.2 µM]

Tested on: not listed separately
Test: qHTS assay for small molecule agonists of the antioxidant response element (ARE) signaling pathway (AID 651741; active = well fitted activation curve with a large enough effect in the signal ratio; the % refers to the signal ratio; also: potency is read from the fitted curve at half-maximal effect)
Conditions: HepG2 ARE-bla reporter, beta-lactamase FRET ratio, 16 h; series mostly up to 96 µM
Outline: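 Agonist activity is measured as ARE-driven beta-lactamase expression in a stable HepG2 reporter line, using 16 h compound treatment at 37 C and a FRET substrate fluorescence readout after 2 h.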

Row | SMILES | Potency
37 | Oc1ccc(O)cc1 | 2.11 µM (active)
38 | CC(=O)O[C@]1(C(C)=O)CC[C@H]2[C@@H]3C[C@H](C)C4=CC(=O)CC[C@]4(C)[C@H]3CC[C@@]21C | 27.3 µM (active)
39 | O=C1OC(c2ccc(O)cc2)(c2ccc(O)cc2)c2ccccc21 | inactive
40 | Oc1c(I)cc(Cl)c2cccnc12 | 26.6 µM (active)
